The panel holds about 83,000 compounds, 20% with a hit somewhere; the sample as a whole holds those more often.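 Negative percent growth values reflect cell death: -40 means 40% of the cells present at the start died, and -100 means all died.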 Values without a mark were called inactive. Calls of active or inactive are those of the source. Rule for the calls: active = growth percent below 10; inactive = the rest.

Data on 7 molecules can be found in PubChem BioAssay (NCI).

What all share (assay): NCI-60 one-dose screen, 48 h (100 = growth as untreated, 0 = no growth, -100 = all killed)
One assay relates to NCI-H23 lung. The conditions noted are these: 10 µM unless noted.
In the next assay the test system is NCI-H226 lung. Conditions: 10 µM unless noted.
In the next assay the test system is NCI-H322M lung. The conditions noted are these: 10 µM unless noted.
The test system of the next assay is HOP-62 NSCLC. The conditions noted are these: 10 µM unless noted.
A further assay relates to NCI-H460 lung. The conditions noted are these: 10 µM unless noted.
Another assay deals with HOP-92 NSCLC. Conditions: 10 µM unless noted.
The next assay has as its system NCI-H522 lung. Conditions: 10 µM unless noted.
The test system of the next assay is 786-0 renal. The conditions noted are these: 10 µM unless noted.
Another assay relates to COLO 205 colon. The conditions noted are these: 10 µM unless noted.
For a further assay, the system named is DU-145 prostate. The conditions noted are these: 10 µM unless noted.
For another assay, the system named is K-562 leukemia. The conditions noted are these: 10 µM unless noted.
The test system of another assay is MALME-3M melanoma. The conditions noted are these: 10 µM unless noted.
For another assay, the system named is MDA-MB-231 breast. The conditions noted are these: 10 µM unless noted.
The test system of another assay is RXF 393 renal. The conditions noted are these: 10 µM unless noted.
The test system of another assay is SF-268 CNS. The conditions noted are these: 10 µM unless noted.
The test system of the next assay is SF-295 CNS. The conditions noted are these: 10 µM unless noted.
A further assay concerns SF-539 CNS. Conditions: 10 µM unless noted.
For another assay, the system named is UACC-257 melanoma. The conditions noted are these: 10 µM.
The test system of the next assay is M14 melanoma. Conditions: 10 µM unless noted.

As for `Nc1nc(-c2cccc([N+](=O)[O-])c2)c(N=Nc2cccc(Cl)c2)s1`, the growth with NCI-H23 lung is 45.5%; in the assay with NCI-H226 lung, 58.5%; with NCI-H322M lung it was 75.1%; with HOP-62 NSCLC, 46.3%; with NCI-H460 lung, 49.5%; in the assay with HOP-92 NSCLC, -13.7% (active). Also, the growth is 26% with NCI-H522 lung; 47.3% with 786-0 renal; 48.1% in the assay with COLO 205 colon; 63.6% with DU-145 prostate; 30.1% in the assay with K-562 leukemia; 93.1% in the assay on MALME-3M melanoma. The growth with MDA-MB-231 breast was 47.3%; in the assay with RXF 393 renal, -11.4% (active); with SF-268 CNS it was 41.4%; in the assay on SF-295 CNS, 53%; in the assay on SF-539 CNS it was 55.2%; in the assay on UACC-257 melanoma it was 77.6%. Moreover, the growth in the assay with M14 melanoma was 37%.
With `CS(=O)c1nccc(-c2c(-c3ccc(F)c(OCc4ccccc4)c3)nc3sccn23)n1` (stereo unspecified), the growth in the assay with NCI-H23 lung was 88.2%; in the assay on NCI-H226 lung it was 96.3%; in the assay on NCI-H322M lung it was 73.1%; in the assay on HOP-62 NSCLC, 103%; in the assay on NCI-H460 lung it was 19.1%; in the assay on HOP-92 NSCLC, 51.8%. In addition, the growth with NCI-H522 lung is 31.6%; with 786-0 renal, 99.1%; with COLO 205 colon, 106%; in the assay with DU-145 prostate it was 4.02% (active); in the assay with K-562 leukemia, 17.8%; with MALME-3M melanoma, 91.7%. Moreover, the growth is 93.8% with MDA-MB-231 breast; 96.6% with RXF 393 renal; 105% with SF-268 CNS; 101% in the assay on SF-295 CNS; 94.6% in the assay with SF-539 CNS; 19.8% in the assay with UACC-257 melanoma. Besides, the growth with M14 melanoma was 96.5%.
Regarding `O=C(COc1cccc2cccnc12)Nc1ccc(C(=O)/C=C/c2ccc(Cl)cc2)cc1`, the growth is 89.2% in the assay on NCI-H23 lung; 94.6% in the assay on NCI-H226 lung; 99.1% with NCI-H322M lung; 108% in the assay with HOP-62 NSCLC; 102% in the assay on NCI-H460 lung; 108% in the assay on HOP-92 NSCLC. In addition, the growth is 85.2% in the assay with NCI-H522 lung; 99% with 786-0 renal; 108% in the assay on COLO 205 colon; 88.7% in the assay on DU-145 prostate; 47.4% with K-562 leukemia; 108% in the assay on MALME-3M melanoma. For the same molecule, the growth was 93.4% with MDA-MB-231 breast; 92.5% in the assay with RXF 393 renal; 93.7% in the assay on SF-268 CNS; 91.6% in the assay with SF-295 CNS; 93.5% in the assay with SF-539 CNS; 99.8% with UACC-257 melanoma. Also, the growth in the assay with M14 melanoma was 99.5%.
Regarding `O=C(Nc1cccc(-c2nc(-c3ccc(NC(=O)c4cccs4)cc3Cl)no2)c1)Nc1ccc(NC(=O)C2CC2)c(C(F)(F)F)c1`, the growth in the assay on NCI-H23 lung is -49.8% (active); in the assay on NCI-H226 lung, -46.4% (active); in the assay on NCI-H322M lung, -5.29% (active); with HOP-62 NSCLC, -44% (active); with NCI-H460 lung, -56.9% (active); with HOP-92 NSCLC, -40% (active). Further, the growth is -34.5% (active) in the assay with NCI-H522 lung; -30.7% (active) in the assay on 786-0 renal; -51.7% (active) with COLO 205 colon; -13.4% (active) in the assay on DU-145 prostate; -11.1% (active) in the assay on K-562 leukemia; -80.6% (active) in the assay on MALME-3M melanoma. For the same molecule, the growth is -58.2% (active) with MDA-MB-231 breast; -83.7% (active) with RXF 393 renal; -33.8% (active) with SF-268 CNS; -63.1% (active) in the assay on SF-295 CNS; -85.4% (active) in the assay with SF-539 CNS; -32.2% (active) in the assay on UACC-257 melanoma. Moreover, the growth with M14 melanoma was -41.1% (active).
In the case of `CCCCCCNC(=O)Oc1ccc(/C(=C(/C)c2ccc(OC)cc2)c2ccc(OCCN3CCCC3)cc2)cc1`, the growth with NCI-H23 lung was 78.8%; in the assay with NCI-H226 lung, 96.6%; with NCI-H322M lung it was 86.2%; in the assay on HOP-62 NSCLC it was 88.4%; in the assay on NCI-H460 lung, 55.3%; in the assay on HOP-92 NSCLC, 62.8%. Further, the growth was 92.2% in the assay on NCI-H522 lung; 40.9% with 786-0 renal; 76.2% in the assay on COLO 205 colon; 91.6% with DU-145 prostate; 6.93% (active) in the assay with K-562 leukemia; -13.6% (active) in the assay on MALME-3M melanoma. The growth in the assay on MDA-MB-231 breast is 65.7%; with RXF 393 renal, 61.9%; in the assay on SF-268 CNS it was 83.6%; in the assay with SF-295 CNS, 46.8%; with SF-539 CNS, 37.7%; in the assay with UACC-257 melanoma, 2.85% (active). In addition, the growth in the assay with M14 melanoma was -35.5% (active).
With `CC(C)C[C@H]1C(=O)O[C@H](C(C)C)C(=O)N(C)[C@@H](C(C)C)C(=O)O[C@H](C(C)C)C(=O)N(C)[C@@H](C(C)C)C(=O)O[C@H](C(C)C)C(=O)N1C`, the growth in the assay on NCI-H23 lung is 6.64% (active); with NCI-H226 lung, 20.5%; in the assay on NCI-H322M lung, 13.3%; in the assay on HOP-62 NSCLC, 14.7%; in the assay with NCI-H460 lung, 8.47% (active); in the assay with HOP-92 NSCLC, -23.2% (active). Further, the growth with NCI-H522 lung is 1.72% (active); with 786-0 renal it was 23.3%; with COLO 205 colon it was -89% (active); in the assay with DU-145 prostate, 24.4%; in the assay with K-562 leukemia it was 8.19% (active); with MALME-3M melanoma it was 18%. Moreover, the growth was 8.5% (active) with MDA-MB-231 breast; 19.1% with RXF 393 renal; 20.4% in the assay on SF-268 CNS; 5.53% (active) with SF-295 CNS; 22.3% with SF-539 CNS; 18.5% with M14 melanoma.
For `Oc1ccccc1/C=N/Nc1nc(N/N=C/c2ccccc2O)nc(N2CCOCC2)n1`, the growth in the assay with NCI-H23 lung was 41.5%; with NCI-H226 lung, 23.3%; in the assay on NCI-H322M lung, 44.5%; in the assay with HOP-62 NSCLC it was 25.7%; with NCI-H460 lung it was 32.5%; with HOP-92 NSCLC, -12.8% (active). Besides, the growth is 60.9% with NCI-H522 lung; 30.3% with 786-0 renal; 35.5% in the assay with DU-145 prostate; 25.4% in the assay on K-562 leukemia; 52.6% in the assay on MALME-3M melanoma; 36.3% with MDA-MB-231 breast. Also, the growth in the assay on RXF 393 renal was -0.648% (active); in the assay on SF-268 CNS, 72.3%; in the assay with SF-295 CNS, 19.6%; in the assay on SF-539 CNS, 51.8%; in the assay on UACC-257 melanoma, 53.3%; in the assay with M14 melanoma, 37.6%.
